Data as given in PubChem BioAssay AID1159606 (Sanford-Burnham Center for Chemical Genomics, 2016).
Out of some 360,000 compounds screened, about 7,300 (2%) were called active. For the sample, actives were picked, then their nearest neighbours and some compounds at random. Values without a mark were called inactive. Rule as the data show it: active = inhibition above about 50%; inactive = the rest.

Experiment: inhibitors of TWEAK-Fn14 signaling, primary screen, luciferase reporter cells, uHTS (AID 1159606)
Conditions: TWEAK-stimulated Fn14 reporter cells, luciferase luminescence, 8 h; at 10 µM; hits give high values

For `O=C(Nc1ccc(NC(=O)c2cccs2)cn1)c1ccco1`, the inhibition was 57.4% (active).
In the case of `Cc1cccc(NC(=S)NCc2ccc3[nH]c4c(c3c2)CCCC4)c1`, the inhibition is reported as 70.9% (active).
For `c1ccc(-c2cc3c(NCC4COc5ccccc5O4)ncnc3s2)cc1` (stereo not given), the inhibition was 77.3% (active).
For `O=C(COC(=O)c1cc(=O)[nH]c2ccccc12)Nc1nc(-c2cccc(Br)c2)cs1`, the inhibition was 75.8% (active).
In the case of `CC1=CC(=C(C#N)c2nc3ccccc3s2)C=C(C)N1c1ccc(F)cc1F`, the inhibition is reported as 55.1% (active).
With `NS(=O)(=O)c1ccc(NC(=O)COC(=O)c2c3c(nc4ccccc24)/C(=C\c2ccc4c(c2)OCO4)CCC3)cc1` the inhibition was 55.8% (active).
With `S=C(NN=Cc1ccccn1)Nc1ccccn1` the inhibition was 105% (active).
With `CC(=NCc1ccco1)c1c(C(F)(F)F)[nH]n(-c2nc3ccccc3s2)c1=O` the inhibition was 75.8% (active).
In the case of `Cc1nc2cc(NC(=O)Nc3cccc(F)c3)ccc2n1C`, the inhibition is reported as 81.1% (active).
In the case of `Clc1ccc2nc(-c3ccccc3)nc(C(Cl)Cl)c2c1`, the inhibition is reported as 54.4% (active).
In the case of `CSc1nc(-c2ccccc2)nc(C(Cl)Cl)n1`, the inhibition is reported as 65.2% (active).
In the case of `Cc1cc(Br)ccc1NC(=O)c1cnc(N2CCN(c3ccccn3)CC2)c2ccccc12`, the inhibition is reported as 80.5% (active).
In the case of `Cc1c(Cl)c([N+](=O)[O-])nn1CC(=O)NCCCN1CCOCC1`, the inhibition is reported as 55.9% (active).

In order of rising inhibition:
1. C=CCn1c(=NC(=O)c2cccs2)sc2cc(NC(C)=O)ccc21  -34.5%
2. COc1cccc(N(CC(=O)NC2CCCCCC2)S(=O)(=O)c2ccccc2)c1  -34.4%
3. Cc1ccc(NC(=O)c2ccco2)cc1  -27.8%
4. COc1cnc(SCc2ccc(Cl)c(Cl)c2)nc1Cl  -23.9%
5. OCCc1ccc(NCCc2ccco2)cc1  -21.3%
6. CC1CCC(NC(=O)CN(C)S(=O)(=O)c2ccc3c(c2)c(=O)n(C)c(=O)n3C)CC1 (stereo not given)  -18.7%
7. O=C(COC(=O)c1cc(=O)[nH]c2ccccc12)NCc1cccc(Cl)c1  -18.6%
8. O=C(Cc1ccc(Cl)cc1)NCc1nc(-c2ccccc2)no1  -18%
9. Cc1cc(C(=O)N2CCN(c3ccccn3)CC2)c(C)o1  -12.8%
10. S=C(Nc1cccnc1)Nc1ccccn1  -12.4%
11. NC(N)=Nc1nc(-c2ccccc2)c2cc(Cl)ccc2n1  -9.76%
12. Cc1noc(C)c1C(=O)NCC1COc2ccccc2O1 (stereo not given)  -8.54%
13. C=CCN(C(=O)Nc1ccc2c(c1)nc(C)n2C)c1ccccc1  -7.06%
14. Cc1nc2cc(NCc3cccs3)ccc2n1C  -6.1%
15. CCc1ccccc1NC(=O)c1cc(-c2ccc3c(c2)OCO3)on1  -6.05%
16. Cc1ccc(CCN2CC(C(=O)O)CC2=O)cc1 (stereo not given)  -5.87%
17. CC1CN(c2cc(=O)n(Cc3ccc(F)cc3)c(=O)[nH]2)CC(C)O1 (stereo not given)  -5.29%
18. NS(=O)(=O)c1ccc(NC(=O)COC(=O)c2ccco2)cc1  -4.93%
19. COc1ccc(CCN2CC(C(=O)NCCN3CCNC3=O)CCC2=O)cc1 (stereo not given)  -4.1%
20. O=C(COC(=O)c1ccco1)Nc1ccc(Cl)cn1  -3.57%
21. N#Cc1ccc(-c2nc3c(Cl)cc(C(F)(F)F)cn3c2Cc2ccccc2C(F)(F)F)cc1  -2.71%
22. NS(=O)(=O)c1ccc(NC(=O)COC(=O)CCc2c[nH]c3ccccc23)cc1  -2.39%
23. Cc1nn(-c2ccc(F)cc2)c(Cl)c1/C=C(/CCC(=O)O)c1nc2ccccc2s1  -0.77%
24. O=C(OCc1nnc(-c2ccccc2)o1)c1cc(=O)[nH]c2ccccc12  -0.55%
25. COc1ccc(C2(C)NC(=O)N(CC(=O)c3ccc4c(c3)OCO4)C2=O)cc1 (stereo not given)  -0.46%
26. CCOC(=O)CN(C)S(=O)(=O)c1ccc(-c2cc(C(=O)OC)sc2C(F)(F)F)cc1  0.95%
27. COCCc1nn2c(=O)cc(COC(=O)c3cc(OC)c(OC)c(OC)c3)nc2s1  2.03%
28. Oc1c(CN2CCOCC2)ccc(CN2CCOCC2)c1O  2.4%
29. CC(=O)OCC(C)n1c(=O)c2ccccc2n1C(C)=O (stereo not given)  2.6%
30. O=C(CNc1ccccc1N1CCCC1=O)Nc1cc(Cl)ccc1-n1cncn1  2.85%
31. Cc1cccc(N=C2SC(C)CN2C(=O)CN2C(=O)NC3(CCCC3)C2=O)c1 (stereo not given)  5.82%
32. COC(=O)c1[nH]c2ccc(Br)cc2c1NC(=O)Oc1ccccc1  5.94%
33. Cc1ccccc1CC1(CO)CCCN(Cc2ccc3c(c2)OCCO3)C1 (stereo not given)  6.31%
34. Cc1cc(C)cc(NC(=S)NCCc2c[nH]c3ccccc23)c1  7.03%
35. CCOC(=O)N1CCN(C(c2ccnc3ccccc23)c2nnnn2-c2c(C)cccc2C)CC1 (stereo not given)  8.32%
36. Cc1cc(Br)ccc1NC(=O)c1sc2ncn(CC(=O)N3CCN(c4ccccn4)CC3)c(=O)c2c1C  9.08%
37. O=C(Cn1cnc2ccccc2c1=O)NCC1COc2ccccc2O1 (stereo not given)  9.26%
38. COc1ccc(C2NC(=S)NC3=C2CCc2ccccc23)cc1OC (stereo not given)  9.33%
39. O=C(N/N=C/c1ccccn1)c1cccc(NC(=O)c2ccc(Cl)cc2)c1  9.71%
40. CCOC(=O)c1sc2nc(C)nc(Nc3ccc(OC)c(OC)c3)c2c1C  10.5%
41. CCCCNC(=O)Cn1nc(C)c(S(=O)(=O)N2CCOCC2)c1C  10.8%
42. O=S(=O)(c1ccccc1)N1CN(Cc2ccc(F)cc2)c2nc3ccccc3nc21  11%
43. CCc1cccc(CC)c1NC(=S)NCc1ccc2[nH]c(C)cc2c1  12.3%
44. Cc1c(Cl)c([N+](=O)[O-])nn1CC(=O)NCC1CCCO1 (stereo not given)  12.8%
45. O=C(NCc1cccnc1)c1ccc2nc([C@@H]3O[C@H](CO)[C@H](O)[C@H](O)[C@H]3O)[nH]c2c1  13.3%
46. CCC(c1nnnn1-c1ccc2c(c1)OCCO2)N1CCN(c2ccc(C(F)(F)F)cn2)CC1 (stereo not given)  30.4%
47. CCCCC(O)C1=C[N+](=O)CC=C1 (stereo not given)  39.5%
